Compound activity as filed in PubChem.
Cruzain noTriton: inhibitors of Trypanosoma cruzi cruzain without detergent. purified cruzain, Z-FR-AMC fluorescence, no detergent. Potency, µM, for inactives: max response, negative = inhibition, usual class: inhibitors. 2.3% of 200,000 active. AID 1476;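 further: plate controls were enzyme without inhibitor for no effect and buffer without enzyme for full effect; nearly all actives have a fitted effect of over 40% in size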
Target sequence (P25779 123-467 limits assumed): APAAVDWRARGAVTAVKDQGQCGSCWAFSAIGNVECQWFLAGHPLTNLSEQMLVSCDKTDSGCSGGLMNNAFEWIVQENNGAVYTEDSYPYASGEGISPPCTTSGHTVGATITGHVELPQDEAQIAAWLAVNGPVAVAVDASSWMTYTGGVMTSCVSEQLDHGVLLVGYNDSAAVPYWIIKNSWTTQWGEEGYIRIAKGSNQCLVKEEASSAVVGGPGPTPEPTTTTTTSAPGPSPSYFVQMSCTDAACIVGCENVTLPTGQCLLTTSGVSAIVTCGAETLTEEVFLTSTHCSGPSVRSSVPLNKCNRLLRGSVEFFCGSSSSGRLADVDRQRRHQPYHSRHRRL
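Detergent-free condition (0.00005% Triton X-100) in acetate buffer pH 5.5 with DTT. 1.5 nM enzyme and compound were pre-mixed 15 min, then 2 uM Z-FR-AMC substrate added; reaction progress from fluorescence change between first and third reads (60 s).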
NS1 inh: blocks influenza NS1 protein function; Potency, µM (doses to about 46.1 µM), without a hit: at the top dose activity, positive = more growth; 0.4% of 270,000 active; AID 2326; calls by dose curve; further: actives are rising curves; nearly all actives have a fitted effect of over 50% in size
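Growth recovery, yeast-based: influenza A NS1 expressed in S. cerevisiae causes slow growth, and suppressors are detected by OD600. The parent strain without NS1 is used as positive control.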
Cruzain Triton: blocks cruzain activity in presence of Triton detergent. P25779. purified cruzain, Z-FR-AMC fluorescence, 0.01% Triton. Potency, µM, inactives show max response, negative = inhibition, most hits filed as inhibitors. 0.43% of 200,000 active. AID 1478;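 further: plate controls were neutral wells for no effect and buffer without enzyme for full effect; nearly all actives have a fitted effect of over 40% in size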
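Enzyme 1.5 nM, Z-FR-AMC 2 uM, NaOAc 100 mM pH 5.5, DTT 5 mM, Triton X-100 0.01%; 15 min RT compound preincubation; kinetic ex360/em450, 60 s delta.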
Active calls of the source: *; ? = inconclusive; nt = not tested or not shown. Shown is part of a subset that was picked to be rich in hits. Unless noted, the call rests on the fitted dose curve; in most records, active means well fitted curve in the direction sought with a large enough effect; inconclusive means small, poorly fitted or top-dose-only effect, or another doubt; inactive means no such curve, though single readings can be large; an effect the other way counts as inactive or inconclusive. Potency means the concentration at half of the fitted maximal effect.

SMILES	Cruzain noTriton	NS1 inh	Cruzain Triton
O=C(NN=C1C2CC3CC(C2)CC1C3)c1ccccc1O	nt	-2.6%	nt
C=CCNC(=O)c1cc2c(=O)n3cc(C)ccc3nc2nc1NCC1CCCO1 (stereo not given)	?	-2.5%	22.4µM*
O=C(Nc1ccc(-c2nc3ccccc3o2)c(O)c1)c1cc(Cl)ccc1Cl	11.6%	nt	-0.4%
O=C(Nc1ccccc1)c1ccc(Cl)c(S(=O)(=O)Nc2ccccc2)c1	16.3%	nt	-8.6%
O=C(Nc1nc2ccccc2s1)c1cc(-c2ccccc2)nn1-c1ccccc1	10µM*	?	-1.8%
ONC(=Nc1ccc(Cl)cc1)c1ccc(Cl)cc1	-6.4%	-26.6%	-7.2%
COc1ccc2c(c1)NC(c1ccc(F)cc1)=NC(c1ccc(F)cc1)=N2	?	nt	-3.4%
Cc1ccc(CNC(=O)CCc2c(C)nn(-c3ccc(N4CCCCC4)nn3)c2C)cc1	3.3%	nt	-3.0%
CCc1cc(C(=O)N2CCc3c([nH]c4ccccc34)C2c2ccc(OC)cc2F)no1 (stereo not given)	nt	9.3%	nt
CCN(CC)c1ccc(S(=O)(=O)Nc2cc(Cl)ccc2Cl)cc1NC(=S)NC(=O)C1CCCC1	31.6µM*	6.7%	-2.1%
COc1ccc(NC(C)C(=O)N/N=C/c2ccccc2OCc2cccc(Br)c2)cc1 (stereo not given)	?	-3.3%	-4.9%
C=CCNC(=O)/C(C#N)=C/c1c(N(Cc2ccccc2)Cc2ccccc2)nc2ccccn2c1=O	?	?	-7.7%
COc1ccc(NC(=O)/C(C#N)=C/c2cc(C)n(-c3ccc(F)cc3)c2C)cc1	-15.1%	nt	0.2%
CCN(CC)C(=O)C(=O)Nc1ccc(OC)c(Cl)c1	nt	4.4%	nt
CCOC(=O)c1sc(=NC(=O)CCSc2ccccc2)n(C)c1C	nt	2.1%	nt
N#Cc1c(NC(=O)Cn2nc(C(F)(F)F)c3c2CCCC3)sc2c1CCC2	7.94µM*	2.8%	7.6%
COc1cc(/C=C2/N=C(C3CCCCC3)OC2=O)cc(OC)c1OC	2.51µM*	2.0%	2.51µM*
Cc1ccc(Cl)cc1Nc1nc(-c2sc(NC(=O)c3cccc(Cl)c3)nc2C)cs1	3.98µM*	-17.4%	11.1%
Cc1ccc(Cn2nc(C)c(NC(=O)C3CC3)c2C)cc1	-23.0%	12.3%	-1.9%
Cc1ccccc1Nc1nc(-c2sc(NC(=O)c3ccccc3)nc2C)cs1	12.6µM*	12.3%	-4.8%
O=c1ccn([C@@H]2O[C@H](COP(=O)(O)OP(=O)(O)O)[C@@H](O)[C@H]2O)c(=O)[nH]1	6.8%	6.2%	-4.5%
CCOC(=O)c1[nH]c2ccc(Cl)cc2c1NC(=O)c1nonc1C	10µM*	10.4%	-1.8%
CCOc1ccc(N=C2SCCCN2C(=O)c2c(CC)noc2C)cc1	nt	-7.2%	nt
O=C(/C=C/c1cccc([N+](=O)[O-])c1)c1cccs1	-1.0%	-34.1%	-2.0%
C#CCOCCOCCOCCNc1nc(N2CCN(C(=O)[C@H]([C@@H](C)CC)n3cc(CCCN=C(N)N)nn3)CC2)nc(N2CCN(C(=O)[C@H](CCCCN)n3cc(CCCC)nn3)CC2)n1	?	-40.7%	25.1µM*
SMILES	Cruzain noTriton	NS1 inh	Cruzain Triton
Cc1ccc(N=Cc2c(O)n(-c3cc(Cl)ccc3N3CCOCC3)c(=O)c3ccccc23)cc1C	6.31µM*	21.8%	-1.4%
Cc1cc(-c2ccc(Cl)cc2)n2nc(N)nc2n1	12.0%	1.1%	-10.2%
COc1cccc(-n2c(=O)c3c(C)c(C)sc3n(Cc3ccccc3C#N)c2=O)c1	-2.7%	nt	0.7%
COCCn1c(=NC(=O)c2sc3ccccc3c2Cl)sc2cc(S(N)(=O)=O)ccc21	5.8%	8.4%	-14.6%
CCOc1ccccc1C(=O)NCC(=O)OCC(=O)NCCc1ccc(S(N)(=O)=O)cc1	15.8µM*	-18.3%	25.1µM*
CCOC(=O)C1=C(CSc2nc(-c3ccccc3)ccc2C#N)OC(N)=C(C#N)C1c1ccccc1 (stereo not given)	25.1µM*	18.5%	-1.6%
O=C(NCCN1C(=O)S/C(=C\c2ccc(Cl)c(Cl)c2)C1=O)C1COc2ccccc2O1 (stereo not given)	nt	3.5%	nt
Cc1nn(-c2ccc(F)cc2)c2nc(N)c(C#N)c(-c3ccc(O)c(O)c3)c12	nt	3.6%	nt
O=[N+]([O-])c1cc(Cl)c2cccnc2c1O	nt	-74.1%	nt
CCC(C)[C@H](NC(=O)N1CCn2c1nc1ccccc12)C(=O)NCC1CCCO1 (stereo not given in full)	nt	-8.4%	nt
Cc1ccc(-c2nnc(SCC(=O)N3CCN(c4ccccc4)CC3)o2)cc1	10µM*	-2.2%	-1.3%
CC1(C)OC(=O)C2(Cc3ccccc3N3CCCCC32)C(=O)O1 (stereo not given)	1.4%	-2.5%	2.5%
CCc1cccc(C)c1NC(=O)Cn1ncc2c3ccccc3n(Cc3ccccc3)c2c1=O	0.8%	nt	-5.4%
Cc1ccc(C(NC(=O)N2CC(C)OC(C)C2)C(Cl)Cl)cc1F (stereo not given)	-2.1%	-9.4%	7.0%
O=C(NC(=S)Nc1ccccc1Cl)C1CC1	nt	-8.4%	nt
Cc1ccc2nc(NC(=O)c3ccc(-c4nc5ccccc5s4)s3)sc2c1	3.98µM*	25.1%	-19.6%
Cc1cccc(OCc2nnc(SCC(=O)Nc3cccc(C(=O)N4CCOCC4)c3)o2)c1C	?	-13.7%	-1.6%
O=C(Cc1nnc(NC(=O)Nc2ccc(Cl)cc2)s1)NCc1ccccc1	10µM*	9.9%	1.0%
O=C(CN1CCc2ccccc21)NC(=O)NC1CCCCC1	nt	0.2%	nt
Cc1ccc(NC(=O)c2sc3ccccc3c2Cl)cc1	-9.3%	nt	-1.2%
CCOc1cc(C2C(C(=O)N3CCOCC3)=C(C)NC3=C2C(=O)CCC3)ccc1O (stereo not given)	-2.2%	-9.7%	-2.2%
COc1ccc(CCNC(=O)c2ccc3nc[nH]c3c2)cc1	nt	7.6%	nt
COc1ccnc(Oc2ccc(F)cc2)c1C(=O)N/C=N/OCc1c(Cl)cccc1Cl	?	2.9%	-6.3%
CC(C)Nc1nc(-c2ccncc2)nc(-c2ccc(Cl)cc2)c1C#N	nt	-2.8%	nt
CC1CCN(S(=O)(=O)c2cc(C(=O)N3CCN(c4ncccn4)CC3)ccc2Br)CC1	?	-12.9%	-4.2%
SMILES	Cruzain noTriton	NS1 inh	Cruzain Triton
Cc1ccc(O)c(C(=O)c2cnc3onc(-c4ccc(F)cc4)c3c2)c1	12.6µM*	-0.4%	-4.0%
COc1cccc(Nc2ncc3nc(-c4cccs4)c(=O)n(Cc4cccs4)c3n2)c1	5.01µM*	nt	2.1%
C=CCCC(=O)N1CCC(Oc2cccc(C(=O)NCc3ccccn3)c2)CC1	nt	-12.9%	nt
COc1ccc(NC(=O)CCn2cnnn2)cc1	-1.9%	nt	2.2%
COc1ccc(Cn2c(O)c(C=Nc3ccc(O)cc3)c3ccccc3c2=O)cc1	25.1µM*	?	-3.0%
CCOc1cc(/C=N/NC(N)=O)ccc1OC(=O)c1ccc(C)cc1	4.1%	-11.1%	-3.4%
CC(C)Nc1nc2cccnc2s1	nt	0.9%	nt
O=C(CN1C(=O)/C(=C\c2cccs2)SC1=S)Nc1cccc(C(=O)O)c1	nt	4.0%	nt
Cc1ccc(N=C2NC(=O)/C(=C/c3cn(C)c4ccccc34)S2)cc1C	12.6µM*	?	-4.6%
O=c1[nH]c2c(Br)cnc([N+](=O)[O-])c2[nH]1	nt	1.3%	nt
S=C(Nc1ccccc1)Nc1nc2ccccc2n1CCOc1ccc(Cl)cc1	10µM*	2.9%	2.9%
O=C(c1coc(=O)c2ccccc12)N1CCN(Cc2ccccc2)CC1	-0.9%	-5.8%	3.8%
Cc1ccc(C)c(CN2C(=O)c3ccccc3S(=O)(=O)c3ccc(C(=O)Nc4cc(F)ccc4F)cc32)c1	15.8µM*	nt	-2.4%
